PubChem BioAssay
Values joined by “and” are separate entries in the source; they are usually repeats but may differ in a detail not shown here. Identical values can stand only once. Active and inactive are the calls of the source.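 Rule for the calls, unless noted: active = thallium flux through the channel raised or lowered by more than 3 SD from vehicle-only wells, actives on both sides; inactive = the rest.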

What was measured:
[1] = P. berghei load reduction in hepatocytes – cell-based, HepG2, luciferase luminescence, HepG2 viability, primary screen (AID 624349; in the data active = parasite load remaining mostly below about 12%, no sharp cut-off; inactive = mostly above about 10%;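 note: 100% = mean of DMSO negative control wells on the same plate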); details: P. berghei liver stage in HepG2, luciferase luminescence, concentration not given here; parasite load remaining: stronger effect = lower value; viability: measured here: HepG2 viability without parasites
[2] = molecular target: 6-phosphogluconate dehydrogenase, decarboxylating (Homo sapiens) (UniProt P52209); test: inhibition of human phosphogluconate dehydrogenase – biochemical, recombinant enzyme, NADPH absorbance, primary screen (AID 1159550;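 active = at least 20% inhibition of 6-phosphogluconate dehydrogenase activity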); details: recombinant 6PGD, NADPH absorbance 341 nm; at 10 µM; stronger effect = higher value
[3] = viability loss with induced miR-34 in A549 – imaging, A549 dox-inducible miR-34, nuclei and caspase counts, primary screen (AID 1347080;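 active = compounds whose cell count with miR-34 switched on is under 0.7 times the count with it off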); details: A549 miR-34 inducible, Hoechst nuclei count, 48 h
[4] = MELAS cybrid and Rieske KO viability enhancers – cell-based, MELAS cybrids, Rieske KO mouse fibroblasts, CellTiter-Glo, primary screen (AID 1508586;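 active = mean z-score across replicates of 1.96 or higher in either the MELAS or the Rieske mutant cell line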;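 note: z relative to plate mean and SD of compound and empty wells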); details: low glucose
[5] = molecular target: Mitogen-activated protein kinase 7 (Homo sapiens) (UniProt Q13164); test: Gal4-ERK5 driven luciferase induction – cell-based, HTS, primary screen (AID 1508626;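 active = luciferase signal above three times the same-plate solvent-only control wells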;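 note: luciferase driven by Gal4-ERK5 fusion binding five Gal4 sites before minimal TATA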); details: HeLa Gal4-ERK5 transactivation, 18 h, at 5 µM, stronger effect = higher value
[6] = galactose survival enhancers in mitochondrial complex I cybrids – cell-based, galactose medium, ATP luminescence, primary screen (AID 1645843;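 active = z-score of at least 1.8 in each of two replicates, scored against plate mean and spread of sample wells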;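 note: positive z means more ATP and so rescue of galactose-driven cybrid death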); details: complex I mutant cybrid cells, 72 h, stronger effect = higher value
[7] = signal quenchers or enhancers, Cy5 substrate/SSB – biochemical, NIH Clinical Collection, E. coli SSB, artefact control for HCV NS3 helicase inhibitor project (AID 743268; call rule not given here); details: Cy5-oligo bound E. coli SSB, fluorescence interference
[8] = test system: Hepatitis C virus NS3 helicase; test: blockers of NS3h binding to DNA – biochemical, fluorescence polarization, NIH Clinical Collection, primary screen (AID 743270; call rule not given here); details: NS3 helicase binding to Cy5-dT15 DNA, stronger effect = higher value, concentration not given here
[9] = molecular target: Single-stranded DNA-binding protein (Escherichia coli (strain K12)) (UniProt P0AGE0); test: SSB-ssDNA binding inhibitors – biochemical, fluorescence polarization, NIH Clinical Collection, counter-screen for HCV NS3 helicase inhibitor project (AID 743271; in the data active = inhibition above about 28%); details: E. coli SSB-DNA binding, stronger effect = higher value, concentration not given here
[10] = compounds distorting NS3 helicase fluorescence signal – biochemical, NIH Clinical Collection, artefact control for HCV NS3 helicase inhibitor project (AID 743272; call rule not given here;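 note: HCV NS3 helicase with a Cy5 labelled single stranded DNA probe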); details: fluorescence interference counterscreen, HCV NS3 helicase assay; stronger effect = lower value
[11] = modulation of C. elegans fzo-1 (AID 1259413; call rule not given here;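 note: fzo-1 mutant C. elegans worms in liquid wells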); details: C. elegans fzo-1 modulator screen, mean read-out; stronger effect = higher value
[12] = EMT-state selective cytotoxicity in co-culture – imaging, PC-3E GFP, TEM4-18 mCherry, primary screen (AID 1345086;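 active = compounds killing one labelled cell type while sparing the other, by normalised counts and ratio limits, not self-fluorescent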;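 for all read-outs here: cells exposed to compound for 72 h before imaging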;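 for red/green cell ratio (normalised): normalised mesenchymal count divided by normalised epithelial count so high means epithelial killing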); details: PC-3E GFP / TEM4-18 mCherry co-culture, imaging cell counts, at 1 µM; for red/green cell ratio (normalised): actives lie on both sides, counts scaled to control wells, 1 = unselective
F380Y = test: BK channel mutant inhibitors and activators – cell-based, U2OS BacMam, thallium flux, beta subunits, selectivity assay, profiling panel (AID 1259406); details: U2OS BacMam BK variants, at 30 µM;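 note: initial slope of Thallos dye fluorescence rise after thallium is added; log ratio against the mean of 0.3% DMSO vehicle wells on the same plate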
F380Y/beta1 = test: as above; details: U2OS BacMam BK variants, at 30 µM
F380Y/beta2Delta = test: as above; details: U2OS BacMam BK variants, at 30 µM
[13] = molecular target: Calcium-activated potassium channel subunit alpha-1 (Homo sapiens) + Leucine-rich repeat-containing protein 26 (Homo sapiens) (UniProt Q12791+Q2I0M4); test: as above; details: U2OS BacMam BK variants, F380Y/Slo1WT/gamma1, at 30 µM
R275C = test: as above; details: U2OS BacMam BK variants, at 30 µM
R275C/beta1 = test: as above; details: U2OS BacMam BK variants, at 30 µM
R275C/beta2Delta = test: as above; details: U2OS BacMam BK variants, at 30 µM
[14] = stronger effect = lower value, cell number ratio, induced over uninduced
[15] = measured here: relative caspase fold change +Dox/-Dox
[16] = measured here: total cells with miR-34 induction, stronger effect = lower value
[17] = measured here: total cells without miR-34 induction
[18] = MELAS cybrid survival, CellTiter-Glo 48 h, stronger effect = higher value
[19] = Rieske KO mouse fibroblast survival, CellTiter-Glo 72 h
[20] = measured here: epithelial PC-3E GFP cell survival
[21] = measured here: mesenchymal TEM4-18 mCherry cell survival

Chain of Calcium-activated potassium channel subunit alpha-1 (Homo sapiens) + Leucine-rich repeat-containing protein 26 (Homo sapiens) (Q2I0M4 whole entry, looked up, one chain of several): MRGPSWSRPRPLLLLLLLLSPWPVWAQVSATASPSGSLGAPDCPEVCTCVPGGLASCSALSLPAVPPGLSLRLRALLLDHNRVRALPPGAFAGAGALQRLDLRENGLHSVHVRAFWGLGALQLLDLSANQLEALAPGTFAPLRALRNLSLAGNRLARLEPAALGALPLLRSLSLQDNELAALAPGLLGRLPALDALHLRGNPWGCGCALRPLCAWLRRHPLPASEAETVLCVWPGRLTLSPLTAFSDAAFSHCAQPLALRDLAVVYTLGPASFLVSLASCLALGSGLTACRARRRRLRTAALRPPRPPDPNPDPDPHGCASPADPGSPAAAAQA
Chain of Mitogen-activated protein kinase 7 (Homo sapiens) (Q13164 whole entry, looked up, the tested form may be a part): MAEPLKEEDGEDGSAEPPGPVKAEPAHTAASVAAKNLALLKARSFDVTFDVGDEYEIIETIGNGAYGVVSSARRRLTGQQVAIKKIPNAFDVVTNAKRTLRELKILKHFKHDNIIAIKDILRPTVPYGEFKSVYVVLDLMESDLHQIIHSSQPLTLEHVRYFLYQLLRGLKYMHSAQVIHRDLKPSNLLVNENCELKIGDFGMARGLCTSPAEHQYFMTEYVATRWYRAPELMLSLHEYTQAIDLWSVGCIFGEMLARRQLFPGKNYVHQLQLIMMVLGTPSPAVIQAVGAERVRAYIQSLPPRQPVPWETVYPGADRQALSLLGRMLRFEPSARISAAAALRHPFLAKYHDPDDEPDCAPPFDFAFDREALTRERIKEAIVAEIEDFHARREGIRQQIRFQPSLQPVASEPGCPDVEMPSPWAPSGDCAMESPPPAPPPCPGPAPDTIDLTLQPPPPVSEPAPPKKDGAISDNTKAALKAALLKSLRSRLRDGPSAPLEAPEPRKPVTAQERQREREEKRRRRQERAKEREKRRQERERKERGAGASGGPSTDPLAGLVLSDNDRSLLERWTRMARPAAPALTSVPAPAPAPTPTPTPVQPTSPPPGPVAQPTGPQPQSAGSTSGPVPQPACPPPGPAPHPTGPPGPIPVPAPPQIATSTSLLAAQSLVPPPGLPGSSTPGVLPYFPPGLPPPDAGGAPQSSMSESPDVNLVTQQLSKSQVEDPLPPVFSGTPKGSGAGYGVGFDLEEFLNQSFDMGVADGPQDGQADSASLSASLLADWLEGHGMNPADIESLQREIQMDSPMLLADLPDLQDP
Chain of 6-phosphogluconate dehydrogenase, decarboxylating (Homo sapiens) (P52209 whole entry, looked up): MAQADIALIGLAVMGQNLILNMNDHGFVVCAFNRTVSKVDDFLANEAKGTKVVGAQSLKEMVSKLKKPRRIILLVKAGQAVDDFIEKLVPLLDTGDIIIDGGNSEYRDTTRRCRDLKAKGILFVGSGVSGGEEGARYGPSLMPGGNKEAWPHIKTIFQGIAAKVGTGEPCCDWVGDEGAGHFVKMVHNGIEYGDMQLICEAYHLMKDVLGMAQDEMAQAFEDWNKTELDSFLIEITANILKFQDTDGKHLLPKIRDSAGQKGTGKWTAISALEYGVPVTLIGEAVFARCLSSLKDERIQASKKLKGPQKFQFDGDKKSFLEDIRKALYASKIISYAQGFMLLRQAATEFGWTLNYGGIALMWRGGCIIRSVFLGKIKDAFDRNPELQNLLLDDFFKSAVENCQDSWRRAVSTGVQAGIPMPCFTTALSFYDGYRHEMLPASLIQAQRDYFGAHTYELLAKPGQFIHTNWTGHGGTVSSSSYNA

COc1ccc(C[C@H](N)C(=O)N[C@H]2[C@@H](O)[C@H](n3cnc4c(N(C)C)ncnc43)O[C@@H]2CO)cc1
inactive: parasite load remaining [1] -0.025% and -0.34% | inhibition [2] -10.2% | fold change [3, 14] 1.03 and 1.04 | z-score [4, 18] 0.777 | luciferase signal [5] 244 AU | z-score [6] -2.25
976 and 910: cell count [3, 17]
1.77 and 0.862: fold change [3, 15]
-0.707: z-score [4, 19]
1000 and 950: cell count [3, 16]
17.9% and 1%: viability [1]

Cc1occc(=O)c1O
inactive: parasite load remaining [1] 65.4% | fluorescence ratio [7] 1 | inhibition [8] -7.21% | inhibition [9] -2.76% | fluorescence ratio [10] 0.97 | inhibition [2] 8.86% | mean signal [11] 263 | red/green cell ratio (normalised) [12] 0.9 | fold change [3, 14] 1.32 | luciferase signal [5] 52 AU | z-score [6] 0.51 | log fold change Tl+ flux (F380Y) 0.00693 | log fold change Tl+ flux (F380Y/beta1) 0.0152 | log fold change Tl+ flux (F380Y/beta2Delta) 0.00122 | log fold change Tl+ flux [13] 0.0152 | log fold change Tl+ flux (R275C) -0.0195 | log fold change Tl+ flux (R275C/beta1) -0.0131 | log fold change Tl+ flux (R275C/beta2Delta) 0.041
0.534: fold change [3, 15]
6830: cell count [3, 17]
1.16: normalised cell number [12, 20]
68.2%: viability [1]
1.05: normalised cell number [12, 21]
9050: cell count [3, 16]

CC(C(=O)O)c1ccc(-c2ccccc2)c(F)c1 (centres undefined)
1.18 and -0.0179 and 1.37: z-score [4, 19]
1.18: normalised cell number [12, 21]
1.07: normalised cell number [12, 20]
inactive: fluorescence ratio [7] 0.95 and 0.99 | inhibition [8] -2.77% and -3.18% | inhibition [9] 6.83% and 0.29% | fluorescence ratio [10] 0.9 and 0.98 | inhibition [2] 19% | mean signal [11] 239 | red/green cell ratio (normalised) [12] 1.1 | z-score [4, 18] -0.289 and 0.565 and 0.434 | luciferase signal [5] 40 AU | log fold change Tl+ flux (F380Y) 0.0247 | log fold change Tl+ flux (F380Y/beta1) 0.0374 | log fold change Tl+ flux (F380Y/beta2Delta) -0.00435 | log fold change Tl+ flux [13] 0.0464 | log fold change Tl+ flux (R275C) -0.0123 | log fold change Tl+ flux (R275C/beta1) 0.0432 | log fold change Tl+ flux (R275C/beta2Delta) 0.0621

CCCCC(=O)N(Cc1ccc(-c2ccccc2-c2nn[nH]n2)cc1)[C@H](C(=O)O)C(C)C
8430 and 12500: cell count [3, 17]
0.477 and 2.43: fold change [3, 15]
89.7% and 98.7% and 73.8%: viability [1]
inactive: parasite load remaining [1] 147% and 47.5% and 92.3% | fluorescence ratio [7] 1.07 | inhibition [8] 4.36% | inhibition [9] 4.52% | fluorescence ratio [10] 1.05 | inhibition [2] -2.51% | mean signal [11] 250 | red/green cell ratio (normalised) [12] 1.14 | fold change [3, 14] 0.954 and 0.853 | z-score [4, 18] 0.123 and -0.397 | luciferase signal [5] 56 AU | log fold change Tl+ flux (F380Y) 0.0751 | log fold change Tl+ flux (F380Y/beta1) -0.0013 | log fold change Tl+ flux (F380Y/beta2Delta) 0.0113 | log fold change Tl+ flux [13] 0.0422 | log fold change Tl+ flux (R275C) -0.0315 | log fold change Tl+ flux (R275C/beta1) 0.0112 | log fold change Tl+ flux (R275C/beta2Delta) 0.014
1.3: normalised cell number [12, 21]
0.0466 and -1.21: z-score [4, 19]
8040 and 10600: cell count [3, 16]
1.14: normalised cell number [12, 20]

C[C@H]1COc2c(N3CCN(C)CC3)c(F)cc3c(=O)c(C(=O)O)cn1c23
1.13: normalised cell number [12, 21]
-0.528: z-score [4, 19]
1.12: normalised cell number [12, 20]
11000 and 8630: cell count [3, 16]
12300 and 10100: cell count [3, 17]
6.58 and 0.734: fold change [3, 15]
inactive: fluorescence ratio [7] 1.03 | inhibition [8] -3.56% | inhibition [9] -3.95% | fluorescence ratio [10] 1 | inhibition [2] 0.836% | mean signal [11] 274 | red/green cell ratio (normalised) [12] 1.01 | fold change [3, 14] 0.893 and 0.857 | z-score [4, 18] -0.0762 | luciferase signal [5] 296 AU | z-score [6] -0.45 | log fold change Tl+ flux (F380Y) -0.012 | log fold change Tl+ flux (F380Y/beta1) 0.0152 | log fold change Tl+ flux (F380Y/beta2Delta) 0.0117 | log fold change Tl+ flux [13] 0.00221 | log fold change Tl+ flux (R275C) -0.0297 | log fold change Tl+ flux (R275C/beta1) 0.0187 | log fold change Tl+ flux (R275C/beta2Delta) -0.00628

CCCc1occc(=O)c1/C=C/O
inactive: inhibition [2] -1.45%
